Assay results reported in PubChem BioAssay.
Inconclusive results are not listed. Active and inactive are the calls of the source.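 The calls were made as follows, unless noted: active = RAM network inhibition above 8.4% in each of two replicates, 3 SD over the compound average; inconclusive = above 8.4% inhibition in only one replicate; inactive = 8.4% inhibition or less in each replicate.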

Experiments:
[1] = reducers of endogenous Her2 protein level, primary screen, SKBR3 breast tumor cells, AlphaScreen, ATP viability (AID 461;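 active = Her2 level under about 52% in both replicate screens, with viability over 70% of control, limit read from the data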;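 as to Her2 level: lower value means less Her2 protein in the cells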;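 as to viability: percent of carrier control wells set as 100% viability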); conditions: 18-24 h, measured here: SKBR3 viability, ATP luminescence, at 10 µM
[2] = biological target: Receptor tyrosine-protein kinase erbB-2 (Homo sapiens) (UniProt P04626); assay: as above; conditions: 18-24 h, at 10 µM, stronger effect = lower value
[3] = SK-BR-3 cell growth inhibitors, pilot screen, 24 h, human (AID 572;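 active = viability at or below 10% of carrier control in both of two separate runs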;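 also: compound exposure lasted between 18 and 24 h rather than exactly 24 h; 100% = carrier-treated control wells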); conditions: SK-BR-3 viability, CellTiter-Glo luminescence, at 10 µM, stronger effect = lower value
[4] = HUVEC growth inhibition – cell-based, human, primary screen (AID 575;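 active = viability at or below 30% in both replicate assays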;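 also: 100% = median of untreated cell wells with 0.1% DMSO on each plate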); conditions: HUVEC proliferation, CellTiter-Glo luminescence, 72 h; at 10 µM; stronger effect = lower value
[5] = growth inhibitors of H69AR lung tumor, primary screen, human, duplicate replicates (AID 580;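 active = viability at or under a set limit in both replicates, limit being median viability minus 3 SD, cut at about 48% in these data, passing the limit was not always enough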;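 also: 100% = mean luminescence of untreated wells and 0% = no signal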); conditions: H69AR lung tumor cells viability, ATP luminescence, 72 h; at 10 µM; stronger effect = lower value
[6] = reversal of MRP1-mediated doxorubicin resistance, pilot screen, H69AR cells, doxorubicin co-treatment (AID 601;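 active = viability loss from added drug above about 55%, and viability with drug at most 40%, in both replicates, limit read from the data, passing the limit was not always enough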); conditions: CellTiter-Glo, 72 h, at 10 µM; for differential viability (reversal): stronger effect = higher value
[7] = 384-well plate pilot, post-Golgi transport modulator project, inhibition of yeast transport mutant growth (AID 636; in the data active = inhibition above about 31%); conditions: absorbance 615 nm, about 18 h, stronger effect = higher value
[8] = growth suppression of yeast trafficking mutant, preliminary HTS, modulators of trafficking downstream of Golgi apparatus project, 1536-format plate, OD 615 nm (AID 637; in the data active = inhibition above about 30%); conditions: yeast transport mutant growth, absorbance 615 nm, 18 h; stronger effect = higher value
[9] = OD615 S. cerevisiae growth inhibition, permissive medium, pilot counter-assay, permissive growth control for S. cerevisiae lifespan shortening project (AID 705;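 active = growth inhibition above 25% in both replicates, a cutoff set 3 SD above the mean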); conditions: OD615, 24 h, at 10 µM, stronger effect = higher value
[10] = Restrictive medium S. cerevisiae growth inhibition, OD615, pilot screen of yeast lifespan reduction project, restrictive growth control (AID 706;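 active = growth inhibition above a set limit, 3 SD over mean compound inhibition, in both replicates, cut at about 43% in these data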;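 also: modified DeaD lifespan yeast strain shifted to restrictive glucose medium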); conditions: OD615, 48 h, at 10 µM, stronger effect = higher value
[11] = viability gain of MRP-1-high H69AR cells under doxorubicin, pilot screen, MRP-1 activator project, CellTiter-Glo, duplicate (AID 807;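 active = viability increase at or above a cutoff of the median across tested compounds plus 3 SD, cut at about 8.5% in these data, passing the limit was not always enough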;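 also: compound pretreatment 18-22 h then 72 h combined with doxorubicin; 0% = doxorubicin alone and 100% = vehicle without doxorubicin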); conditions: H69AR viability with doxorubicin, CellTiter-Glo luminescence; at 10 µM; stronger effect = higher value
[12] = growth suppression of beta-catenin knockout HCT116, pilot screen, human colon tumor cells (AID 823;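 active = cell viability at or below a set limit in both duplicate runs, the limit being the all-compound median minus 4 SD, cut at about 23% in these data, passing the limit was not always enough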;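 also: 0% = wells killed by 20 µM Hyamine and 100% = untreated DMSO cell wells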); conditions: CellTiter-Glo, 60 h, at 10 µM, stronger effect = lower value
[13] = growth suppression of PTEN-deleted HCT116, pilot screen, cell-based, HCT116 clonal line, CellTiter-Glo (AID 824;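 active = viability at or below 27.92% in each of two runs, the all-compound median minus 4 SD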;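 also: 0% = 20 µM Hyamine control and 100% = vehicle cell control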); conditions: 60 h, at 10 µM, stronger effect = lower value
[14] = inhibitors of the yeast RAM network, pilot screen, dse1pr::URA3 reporter, 5-FOA selection (AID 869;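 active = inhibition over a set limit, the all-compound mean plus 3 SD, in both replicate runs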;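 also: 0% = DMSO wells with no growth and 100% = 10 µM 1-NA-PP1 with full growth; RAM network block rescues cells from 5-FOA so hits raise OD615 growth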); conditions: S. cerevisiae dse1pr::URA3 5-FOA growth, OD615, 2 d; at 10 µM; stronger effect = higher value; strain carries analog-sensitive mutant Cbk1 kinase
[15] = RAM signaling pathway blockade in yeast – S. cerevisiae, Pdr1DBD-CYC8 efflux-inhibited sensitized strain, primary screen (AID 1298);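 also: 0% = DMSO untreated cells without growth and 100% = 10 µM 1-NA-PP1 full growth; higher means more yeast growth rescued from 5-FOA killing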; conditions: S. cerevisiae cbk1-as DSE1-URA3 strain, 5-FOA growth OD615, 2 d; at 50 µM; stronger effect = higher value
[16] = H69AR cells + 2 uM doxorubicin, measured here: viability with 2 uM doxorubicin, stronger effect = lower value
[17] = H69AR cells, compound alone cytotoxicity

Receptor tyrosine-protein kinase erbB-2 (Homo sapiens), sequence (P04626 whole entry, looked up): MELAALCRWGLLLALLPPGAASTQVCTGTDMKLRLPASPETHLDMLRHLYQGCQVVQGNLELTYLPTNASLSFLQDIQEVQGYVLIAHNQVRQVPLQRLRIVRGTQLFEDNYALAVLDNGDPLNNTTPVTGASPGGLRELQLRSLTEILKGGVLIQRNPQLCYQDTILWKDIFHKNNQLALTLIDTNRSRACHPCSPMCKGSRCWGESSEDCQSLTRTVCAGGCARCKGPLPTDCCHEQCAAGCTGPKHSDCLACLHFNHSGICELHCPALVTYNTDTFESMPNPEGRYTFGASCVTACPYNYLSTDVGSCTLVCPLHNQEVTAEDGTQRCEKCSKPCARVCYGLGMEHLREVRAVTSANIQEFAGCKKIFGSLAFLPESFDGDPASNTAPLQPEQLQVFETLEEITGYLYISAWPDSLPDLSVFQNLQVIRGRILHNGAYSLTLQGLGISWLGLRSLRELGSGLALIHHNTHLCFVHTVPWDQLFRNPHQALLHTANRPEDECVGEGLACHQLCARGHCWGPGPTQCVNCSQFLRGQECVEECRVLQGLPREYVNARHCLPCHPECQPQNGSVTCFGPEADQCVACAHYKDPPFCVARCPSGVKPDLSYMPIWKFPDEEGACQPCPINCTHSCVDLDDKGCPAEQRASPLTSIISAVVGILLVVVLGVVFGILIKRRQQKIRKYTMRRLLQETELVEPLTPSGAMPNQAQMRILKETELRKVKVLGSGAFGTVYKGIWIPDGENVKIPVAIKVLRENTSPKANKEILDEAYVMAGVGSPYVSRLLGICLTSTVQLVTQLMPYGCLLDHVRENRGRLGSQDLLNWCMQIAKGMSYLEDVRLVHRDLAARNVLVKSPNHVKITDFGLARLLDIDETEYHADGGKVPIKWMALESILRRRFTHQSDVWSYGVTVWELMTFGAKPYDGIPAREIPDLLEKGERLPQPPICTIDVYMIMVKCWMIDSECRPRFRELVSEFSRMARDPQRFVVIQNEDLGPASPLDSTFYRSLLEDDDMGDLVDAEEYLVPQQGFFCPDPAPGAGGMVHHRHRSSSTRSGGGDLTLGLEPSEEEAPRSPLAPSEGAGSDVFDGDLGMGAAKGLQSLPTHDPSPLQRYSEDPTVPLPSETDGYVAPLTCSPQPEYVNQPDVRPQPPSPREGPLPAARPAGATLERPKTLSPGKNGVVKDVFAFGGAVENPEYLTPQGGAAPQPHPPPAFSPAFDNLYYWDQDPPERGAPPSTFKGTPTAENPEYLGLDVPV

Structure (SMILES)	viability [1] [%]	Her2 level [2]	viability [3]	viability [4]	viability [5]	differential viability (reversal) ([6]; H69AR cells + 2 uM doxorubicin)	viability [6, 16] [%]	viability [6, 17] [%]	inhibition [7]	inhibition [8]	growth inhibition [9]	growth inhibition [10]	viability increase [11]	viability [12]	viability [13]	inhibition [14]	RAM network inhibition [15]
O=C(Nc1c(C(=O)NCc2ccco2)cnn1-c1ccccc1)c1ccc(F)cc1	95.5	116% (inactive)	95.5% (inactive)	91.9% (inactive)	96.9% (inactive)	4.25% (inactive)	92.6	96.9	-0.26% (inactive)	-6% (inactive)	-0.04% (inactive)	13.1% (inactive)	-5.34% (inactive)	101% (inactive)	96.8% (inactive)	-0.12% (inactive)	0.53% (inactive)
CCOc1ccc(C2CC(c3cccc(OC)c3)Nc3nc(N)nn32)cc1 (stereo not drawn)	91.5	114% (inactive)	91.5% (inactive)	95.8% (inactive)	90.7% (inactive)	-2.32% (inactive)	93	90.7	3.85% (inactive)	5.5% (inactive)	5.33% (inactive)	13.6% (inactive)	-0.23% (inactive)	99% (inactive)	87.1% (inactive)	1.65% (inactive)	4.8% (inactive)
CCCC(=O)C1=C(N(C)c2ccccc2)CC(C)(C)C(C(=O)OC)C1=O (stereo not drawn)	95	81% (inactive)	95% (inactive)	97.9% (inactive)	94.4% (inactive)	1.22% (inactive)	93.2	94.4	-2.47% (inactive)	-2.83% (inactive)	-1.78% (inactive)	-2.86% (inactive)	-3.32% (inactive)	93.7% (inactive)	92.9% (inactive)	-0.705% (inactive)	0.26% (inactive)
Cc1cc(C)n(-c2cc(N3CCOCC3)ncn2)n1	101	90.5% (inactive)	101% (inactive)	93.2% (inactive)	91.7% (inactive)	2.58% (inactive)	89.1	91.7	-3.47% (inactive)	3.67% (inactive)	-3.3% (inactive)	12.9% (inactive)	-1.2% (inactive)	93% (inactive)	93.1% (inactive)	0.035% (inactive)	2.04% (inactive)
